Shown are actives, neighbours in structure and some others; about 6.1% of the full set was active somewhere.
ATXN2 expr inh: inhibitors of ATXN2 expression; Potency, µM (doses to about 57 µM), usual class: inhibitors; HEK-293 ATXN2-luciferase reporter, luminescence, 24 h; AID 1745845; 0.72% of 360,000 active; further: nearly all actives have a fitted effect of over 55% in size
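qHTS (up to 57 uM final) was run with 24 h compound exposure of reporter cells at 37 °C. Each well was multiplexed: SteadyGlo luminescence measured ATXN2-luciferase expression after a fluorogenic Gly-Phe-AFC viability readout (25 uM final).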
S2 tox: reduces viability in counter-screen for ATXN expression inhibitors. S2 cells (HEK-293 line with an ATXN2-luciferase reporter) viability, CellTiter-Fluor protease fluorescence, 24 h. Potency, µM (doses to about 56.7 µM), most hits filed as cytotoxic. 0.49% of 400,000 active; further: nearly all actives have a fitted effect of over 40% in size
HepG2 tox: counter-screen for TGF-b inhibitors: cytotoxicity in HepG2 cells. Potency, µM (top dose mostly 46.1 µM), most hits filed as cytotoxic. 0.76% of 410,000 active. HepG2 CAGA-GFP viability, ATP luminescence, 18 h
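CellTiter-Glo luminescence gave cytotoxicity after 18 hours at 37 degrees C. The cells were HepG2 CAGA-GFP in 1% FBS DMEM, stimulated with 500 pg/mL TGF-beta after compound addition. %Activity was normalised to no-cell wells (complete cell-killing) and DMSO (no toxicity), and curves were fitted and classified.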
TGFb SMAD3 inh: blocks TGF-b signaling | AID 588855 | HepG2 CAGA-GFP TGF-b/SMAD3 reporter, GFP fluorescence, 18 h; TGF-beta stimulated, 500 pg/mL final | 1.2% of 410,000 active | Potency, µM (highest dose often 46.1 µM), hits mostly inhibitors; further: nearly all actives have a fitted effect of over 65% in size
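Inhibition of TGF-beta-driven CAGA-GFP reporter expression in HEPG2 cells is measured by cellular GFP fluorescence after 18 h stimulation with 500 pg/mL recombinant TGF-beta in 1% FBS medium at 37 degrees C.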
RORgamma inh: blocks mouse ROR gamma transcriptional activity | Potency, µM (series often up to 53.6 µM), usual class: inhibitors | P51450 | 5.4% of 310,000 active | AID 2551 | Drosophila S2 Gal4-RORgamma UAS-luciferase reporter, 20 h; further: nearly all actives have a fitted effect of over 60% in size
Target sequence (P51450 whole entry, looked up, the tested form may be a part): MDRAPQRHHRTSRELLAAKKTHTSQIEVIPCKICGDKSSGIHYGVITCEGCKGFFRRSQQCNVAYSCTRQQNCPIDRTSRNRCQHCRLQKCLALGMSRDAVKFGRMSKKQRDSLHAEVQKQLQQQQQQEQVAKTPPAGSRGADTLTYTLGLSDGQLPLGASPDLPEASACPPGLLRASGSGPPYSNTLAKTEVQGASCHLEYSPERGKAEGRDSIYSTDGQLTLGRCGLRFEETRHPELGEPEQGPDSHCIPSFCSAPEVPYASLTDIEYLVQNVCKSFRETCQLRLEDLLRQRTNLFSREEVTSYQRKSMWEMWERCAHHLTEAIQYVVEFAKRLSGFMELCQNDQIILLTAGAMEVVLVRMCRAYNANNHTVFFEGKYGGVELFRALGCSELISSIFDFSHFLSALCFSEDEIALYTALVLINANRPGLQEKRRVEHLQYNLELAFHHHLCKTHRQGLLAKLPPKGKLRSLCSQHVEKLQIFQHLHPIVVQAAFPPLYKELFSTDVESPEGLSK
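Luminescence from a UAS-regulated Photinus luciferase reporter in stably transfected Drosophila Schneider cells is measured; decreased signal marks ROR gamma inhibition. Fusion expression is induced by 700 uM copper sulfate for 20 hr.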
VP16 counter: inhibits Gal4-VP16 luciferase reporter, ROR gamma counter-screen. Drosophila S2 Gal4-VP16 UAS-luciferase, luminescence, 20 h. Potency, µM (top dose mostly 53.6 µM), actives largely listed as inhibitors. 3.5% of 310,000 active. AID 2546;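 further: Gal4-VP16 expression switched on by copper sulfate through the metallothionein promoter; nearly all actives have a fitted effect of over 50% in size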
Large screens that a line does not name were inactive. The call rests on the fitted dose curve; in most records, active means well fitted curve in the direction sought with a large enough effect; inconclusive means small, poorly fitted or top-dose-only effect, or another doubt; inactive means no such curve, though single readings can be large; an effect the other way counts as inactive or inconclusive.

Cc1cccc(COCC(Cc2ccccc2)N2CCN(C(=O)c3ccc(Cl)c(Cl)c3)CCC2=O)c1 (centres undefined)	ATXN2 expr inh inconclusive, S2 tox inconclusive, TGFb SMAD3 inh inconclusive
O=C(NCCc1ccc([N+](=O)[O-])cc1)c1ccccc1	none
CCCCCCn1nc(C(=O)Nc2nc3c(s2)CCCC3)c2ccccc2c1=O	RORgamma inh 10µM
COc1c(C(=O)NC(=S)Nc2nnn(C)n2)cc2ccccc2c1Br	RORgamma inh 2.5µM, VP16 counter 4µM
O=C(Nc1nc(-c2ccccc2)cs1)c1ccc2c(=O)n3c(nc2c1)CCCCC3	ATXN2 expr inh 14.1µM, S2 tox inconclusive, TGFb SMAD3 inh inconclusive, RORgamma inh inconclusive, VP16 counter inconclusive
CCCCC(=O)N1C/C=C\C(c2ccc(OC)cc2)N(Cc2ccc(F)cc2)C(=O)[C@H]1Cc1ccccc1 (some centres undefined)	ATXN2 expr inh inconclusive, S2 tox inconclusive, TGFb SMAD3 inh inconclusive, RORgamma inh inconclusive, VP16 counter inconclusive
CC(C)Cc1nc2cc(NS(=O)(=O)N(C)C)cc(C(=O)N3CCOCC3)c2n1C	none (no result: ATXN2 expr inh, HepG2 tox, TGFb SMAD3 inh, RORgamma inh, VP16 counter)
CCOC(=O)c1c(NC(=O)COC(=O)c2ccccc2NC)sc(C(=O)N(C)C)c1C	ATXN2 expr inh 31.6µM, S2 tox inconclusive, TGFb SMAD3 inh inconclusive
COCc1cc(=O)[nH]c(Nc2nc3ccccc3o2)n1	ATXN2 expr inh inconclusive, S2 tox inconclusive, TGFb SMAD3 inh inconclusive, RORgamma inh 3.5µM, VP16 counter inconclusive
CC(=O)C(Sc1nc(N2CCOCC2)nc(N2CCOCC2)n1)C(=O)Nc1ccccc1 (centres undefined)	RORgamma inh 0.89µM, VP16 counter inconclusive
CC(=O)NNC(=S)NC(=O)c1ccccc1	RORgamma inh inconclusive
C/C(=N/NC(=O)c1cc(C2CC2)[nH]n1)c1cccs1	ATXN2 expr inh inconclusive, RORgamma inh 11µM, VP16 counter 10µM
O=S(=O)(O)c1c(NS(=O)(=O)c2ccccc2)ccc2ccccc12	none (no result: ATXN2 expr inh, S2 tox, RORgamma inh, VP16 counter)
CC(C)c1c(C(=O)NCc2ccncc2)cnn1-c1nccc(-c2cccs2)n1	none (no result: ATXN2 expr inh, HepG2 tox, TGFb SMAD3 inh, RORgamma inh, VP16 counter)
Oc1ccc(Br)cc1/C=N/NC(=S)NCCc1ccccc1	ATXN2 expr inh inconclusive, TGFb SMAD3 inh inconclusive, RORgamma inh 16µM, VP16 counter 16µM
CC12CCC(C/C1=N\N=C1\NC(=O)/C(=C\c3cccc(Br)c3)S1)C2(C)C (centres undefined)	ATXN2 expr inh inconclusive, S2 tox inconclusive, TGFb SMAD3 inh inconclusive, RORgamma inh 10µM, VP16 counter 11µM
COc1cc(=O)n2c(c1C(=O)NCc1cccc(F)c1)CCN(Cc1cccnc1)CC2	none (no result: ATXN2 expr inh, HepG2 tox, TGFb SMAD3 inh, RORgamma inh, VP16 counter)
Cc1cc(OCc2n[nH]c(=S)n2-c2ccccc2)ccc1Cl	RORgamma inh 2.5µM, VP16 counter 3.5µM
CCOC(=O)C1=C(C)N=C2SCCC(=O)N2C1c1ccc(OCc2ccccc2)c(OC)c1 (centres undefined)	S2 tox inconclusive (no result: RORgamma inh, VP16 counter)
Cc1nc(-c2ccc(C(=O)Nc3ccc(F)cc3)cc2)cs1	VP16 counter inconclusive
Cc1ccc(-n2nc3c(=O)n(CC(=O)NC(C)C)nc(C)c3c2C)cc1	none (no result: ATXN2 expr inh, S2 tox, RORgamma inh, VP16 counter)
CC(C)Oc1ccc(C(=O)NC(=S)N2CCOCC2)cc1	RORgamma inh 3.5µM, VP16 counter 1.3µM
CCOc1ccc(Nc2oc(-c3ccc(COc4ccc(OC)cc4)o3)nc2C#N)cc1	S2 tox inconclusive, TGFb SMAD3 inh inconclusive (no result: RORgamma inh, VP16 counter)
C=C1CC2C3C=C(C)C4=CC(=O)CCC4(C)C3CCC2(C)[C@@]1(OC(C)=O)C(C)=O (some centres undefined)	none (no result: ATXN2 expr inh, S2 tox, HepG2 tox, TGFb SMAD3 inh)
CCN(CC)C(=O)c1ccc2c(c1)N(Cc1ccc(C(F)(F)F)cc1)C(=O)c1ccccc1S2	ATXN2 expr inh inconclusive, TGFb SMAD3 inh inconclusive (no result: RORgamma inh, VP16 counter)
CC(Oc1ccccc1)C(=O)Nc1nnc2n1CCS2 (centres undefined)	none (no result: ATXN2 expr inh, S2 tox, RORgamma inh, VP16 counter)
CC1CCc2c(nc3sc4c(c3c2N)CCCC4)C1 (centres undefined)	S2 tox inconclusive, TGFb SMAD3 inh inconclusive, RORgamma inh 13µM, VP16 counter inconclusive
Cc1ccc(NNC(=S)Nc2ccc(C(C)C)cc2)c(C)c1	TGFb SMAD3 inh inconclusive, RORgamma inh 11µM, VP16 counter inconclusive
O=C1CC(N2CCCCCC2)C(=O)N1c1ccc2c(c1)OCO2 (centres undefined)	RORgamma inh 10µM, VP16 counter inconclusive
Cc1ccc(SC[C@H](Cc2ccccc2)N2CC[C@@H](C(C)(C)C)CCC2=O)cc1	none (no result: ATXN2 expr inh, S2 tox, RORgamma inh, VP16 counter)

Bioassay records deposited in PubChem by National Center for Advancing Translational Sciences (NCATS).
